# High-throughput results (PubChem BioAssay)
# Sm TGR inh – qHTS Assay for the Inhibitors of Schistosoma Mansoni Peroxiredoxins; Schistosoma mansoni thioredoxin glutathione reductase (TGR), Q962Y6; purified TGR, DTNB reduction, TNB absorbance 405 nm; Potency, µM (highest dose often 114 µM), for inactives: top-dose activity change, negative = inhibition, usual class: inhibitors; 360,000 tested, 3% active; AID 485364, 2010; also: nearly all actives have a fitted effect of over 60% in size
#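 Kinetic colorimetric format: TGR-catalysed, NADPH-driven DTNB reduction monitored via TNB absorbance. Enzyme dispensed at 20 nM; compound exposure 15 min at room temperature before reaction start.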
# AmpC detergent – qHTS Inhibitors of AmpC Beta-Lactamase (assay with detergent) | P00811 | AmpC hydrolysis of nitrocefin, absorbance 480 nm, 0.01% Triton | Potency, µM (series often up to 114 µM), inactives show at the top dose activity change, negative = inhibition, usual class: inhibitors | 370,000 tested, 0.041% active;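 also: 0% = no-compound wells and -100% = no-enzyme wells; nearly all actives have a fitted effect of over 25% in size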
#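 20 mM phosphate pH 7.0 + 0.01% (detergent screen) or 0.0001% Triton X-100; 5.3 nM AmpC reagent; cpd preinc 15 min RT; nitrocefin (800 uM stock) to start; A480 q20 s × 4 min; Activity was normalised to no-enzyme and no-compound control wells.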
# Giardia FBPA inh – qHTS Assay for Inhibitors of Fructose-1,6-bisphosphate Aldolase from Giardia Lamblia. purified Giardia FBPA. Potency, µM (doses to about 59.6 µM), inactives show top-dose activity, negative = inhibition, actives largely listed as inhibitors. 290,000 tested, 0.71% active; also: nearly all actives have a fitted effect of over 55% in size
# Target sequence (A8B2U2 whole entry, looked up): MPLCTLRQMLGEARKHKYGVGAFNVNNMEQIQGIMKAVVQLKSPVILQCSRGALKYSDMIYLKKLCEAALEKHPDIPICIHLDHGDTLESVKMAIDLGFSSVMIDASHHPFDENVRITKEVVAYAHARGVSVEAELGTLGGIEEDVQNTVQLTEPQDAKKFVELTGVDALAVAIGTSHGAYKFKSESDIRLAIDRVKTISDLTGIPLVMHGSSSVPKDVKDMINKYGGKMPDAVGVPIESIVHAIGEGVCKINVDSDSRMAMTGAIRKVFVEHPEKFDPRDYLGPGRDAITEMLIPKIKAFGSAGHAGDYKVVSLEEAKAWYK
#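 40 nM FBPA preincubated 10 min at RT with compound (up to 57.5 uM final), then substrate plus GAPDH/TPI/NAD/arsenate coupling and diaphorase/resazurin added. Fluorescence read after 20 min at RT, 525/598 nm.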
# AmpC inh no detg – qHTS Inhibitors of AmpC Beta-Lactamase (assay without detergent); P00811; AmpC nitrocefin hydrolysis, absorbance 480 nm, 0.0001% Triton; Potency, µM (titrated, usually from 57.1 µM), for the others: top-dose activity change, negative = inhibition, hits mostly inhibitors; 330,000 tested, 0.52% active;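 also: plate controls were no compound for no effect and no enzyme for full effect; nearly all actives have a fitted effect of over 20% in size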
#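 AmpC (5.3 nM in the dispensed reagent) in 20 mM phosphate pH 7.0 with 0.01% (detergent screen) or 0.0001% Triton X-100 was preincubated with compounds for 15 min at room temperature. Nitrocefin was then added from an 800 uM solution, and hydrolysis was followed at 480 nm.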
# * marks the source's active call; other numbers are inactive results; ? = inconclusive; nt = no result shown; ! = repeats disagree; [ ] = another dose, or the depositor's remark. Sampled rows, rich in hits. Any-hit rate of the full collection: about 3.6%. Calls follow the shape of the dose curve; as a rule, active = well fitted curve in the direction sought with a large enough effect; inconclusive = small, poorly fitted or top-dose-only effect, or another doubt; inactive = no such curve, though single readings can be large; an effect the other way counts as inactive or inconclusive. Unless noted, % is scaled to controls: 0 for no effect and ±100 for the full control effect; potency is read from the fitted curve at half-maximal effect.
SMILES,Sm TGR inh,AmpC detergent,Giardia FBPA inh,AmpC inh no detg
COC(=O)CCCC1=CC2=C(c3ccccc3)C(=O)C(C)(OC(=O)C3CCCC3)C(=O)C2=CN1CC1CC1 (configuration not stated),28µM*,-11%,?,107%
Cc1ccc(C(=O)Oc2oc(-c3ccco3)nc2C=Nc2ccccc2)cc1,2.5µM*,4%,nt,-17%
CCOc1ccc(C2CC(c3cccc(OC)c3)n3nc(N)nc3N2)cc1 (configuration not stated),3%,?,0%,4.5µM*
CC(=O)Nc1cccc(NC(=S)Nc2cccc(Cl)c2Cl)c1,nt,-1%,-15%,-41%
Cc1ccc(OCc2nc(C#N)c(NCc3ccco3)o2)cc1,?,-13%,-5%,-44%
Cc1cc(NC(=O)c2cccnc2)cc(-c2nc3cc(Cl)ccc3o2)c1O,1%,10%,nt,nt
O=C(Cn1[nH]c(=O)c2ccccc2c1=O)N1CCN(S(=O)(=O)c2ccc(Cl)cc2)CC1,-1%,0%,nt,-18%
Oc1c(C(Nc2ccccn2)c2ccccn2)ccc2cccnc12 (configuration not stated),22µM*,?,?,13%
Cc1cc(C)c2cc3c(N)c(C(=O)N4CCc5ccccc5C4)sc3nc2c1,-6%,2%,2%,0.32µM*
CCOc1ccc(C2CC(c3ccccc3C)n3nc(N)nc3N2)cc1 (configuration not stated),8%,-4%,-3%,32µM*
CC(C)Cn1c(=O)c2sccc2n2c(CCCC(=O)NC3CCCCC3)nnc12,7%,7%,nt,nt
COC(=O)COc1ccc2c(c1)O/C(=C\c1ccco1)C2=O,18µM*,-13%,-5%,-23%
Oc1ccccc1C(Nc1nccs1)c1ccc2cccnc2c1O (configuration not stated),1.3µM*,-8%,?,-58%
Cc1[nH]c2ccccc2c1C(=O)CCl,2µM*,-5%,-2%,-18%
CCN(CC)CCN1C(=O)C(=O)/C(=C(/O)c2ccc(OC)cc2)C1c1cccs1 (configuration not stated),45µM*,?,nt,17%
Cc1ccc(-c2nc(CS(=O)CC(=O)N3CCN(c4ccccc4)CC3)c(C)o2)cc1 (configuration not stated),-15%,7%,nt,149%
C=CCSc1nnc(Cc2cc(=O)[nH]c(=O)[nH]2)n1-c1cc(C)ccc1C,22µM*,-11%,-7%[12.9 µM],0%
COC(=O)c1ccc(-c2noc(CN(C)CCC3CCCCO3)n2)cc1 (configuration not stated),0.1µM*,?,18µM*,-49%
O=C(/C=C/c1ccc(Br)cc1)c1ccco1,-32%,-9%,2%,-17%
COc1cc(NC(=O)C2CCC(CNc3c(N4CCCCC4)c(=O)c3=O)CC2)cc(OC)c1 (configuration not stated),3%,?,-1%,50µM*
CC(C)OCCCn1c(-c2ccco2)nc2nc3ccccc3nc21,50µM*,-2%,-7%,28%
COc1ccc(C(=O)CN2CCN(S(=O)(=O)c3cccc([N+](=O)[O-])c3)CC2)cc1OC,-23%,-8%,-13%,2%
COC(=O)c1c(C)oc(C)c1S(=O)(=O)NCC1CC1,5%,3%,3%,-12%
O=C(NCCc1ccccc1)C(=O)NCC(c1cccs1)S(=O)(=O)c1cccs1 (configuration not stated),?,-4%,nt,nt
CC(C)C(c1nnnn1C(C)(C)C)N1CCC(Cc2ccccc2)CC1 (configuration not stated),0%,?,2%,68%
SMILES,Sm TGR inh,AmpC detergent,Giardia FBPA inh,AmpC inh no detg
COC(=O)C(C)Sc1nnc(Cc2cc(=O)[nH]c(=O)[nH]2)n1-c1cc(C)ccc1C (configuration not stated),-3%,1%,-7%,-11%
CC(=O)c1ccc(NC(=O)CSc2ccc(-c3cccs3)nn2)cc1,-1%,14%,nt,nt
COc1ccc(N2CCN(S(=O)(=O)c3ccc(F)c(C(=O)Nc4ccccc4Cl)c3)CC2)cc1,2%,-1%,nt,nt
CCOC(=O)c1c(N)sc(N)c1C(=O)OCC,3%,-15%,?,-10%
Cc1ccc(Sc2cc(C(=O)NCCN(C)C)c3ccccc3n2)cc1,-21%,-10%,5%,34%
O=C(O)Cc1sc(-c2ccccc2)nc1-c1ccccc1,4%,-7%,17%,-27%
